{"source": "the supplement of paper PMC6555819", "data": [{"tested_on": "VDR:RXRa (NR concentration 270 nM, RXRa partner concentration 90 nM)", "assay": "PBM binding z-score (relative to random genomic background probes); higher = stronger binding; sequences stand for … in GC…GCGATTGACAGCGTAGAATGAAGG", "description": "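Protein-binding microarray (Agilent 4x180K custom design, double-stranded 60-nt probes: 5' GC cap, 34-nt variable region, 24-nt constant primer region; full probe sequence given). Purified or IVT nuclear receptor:RXRα heterodimers (3:1 NR:RXRα, mostly 270:90 nM) or homodimers were incubated for 1 h in PBS with 2% milk and no ligand, then detected with Alexa488 antibodies. Fluorescence from o1-orientation probes (~5 replicates averaged) was converted to z-scores against 500 random hg19 background probes. Variable regions are seed direct-repeat (DR0–DR5) sites, all their single-nucleotide variants and half-site ablations.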", "values": [{"sequence": "CGTCCAAGGCCAGCAGGTCAGTGAAAGCGACGTG", "PBM binding z-score": -0.178}, {"sequence": "ATCCCTAGGTAACAAGTTCAGTGAAAGAGAGGAC", "PBM binding z-score": 1.91}, {"sequence": "ATCGAAAGGTCGAGGTGAGTATGGAGAAAGGGAA", "PBM binding z-score": 2.59}, {"sequence": "TCTCGGAGGACACGACGGTCAGAGCTTTCCAGAG", "PBM binding z-score": -0.164}, {"sequence": "AGAATGTGGTTAAGATCAGGGAAACAGAATACAT", "PBM binding z-score": -0.0223}, {"sequence": "TGAAGGAGGTTAAAGATCAGGGAACGTGGCGTCG", "PBM binding z-score": 1.24}, {"sequence": "GGAACGAGGGCAAAGTTGATAGCTTCTGTCGACG", "PBM binding z-score": 1.09}, {"sequence": "CTCGAAAGGTCGTGCTCAGGTGAGTAAACCAAAC", "PBM binding z-score": 2.99}, {"sequence": "CCGACTGGGGCAAGGTTACCAAAACGCACAGCCA", "PBM binding z-score": 0.129}, {"sequence": "CAAACTAGGTCAAAGGTCCAAGTCGAGCCAACCA", "PBM binding z-score": 3.41}, {"sequence": "TCGAGTAGGTTAGGGACATTCAGAATGGCGTCGA", "PBM binding z-score": -0.0636}, {"sequence": "CCTAATGGGCCAAAGGTCATTGATTCCAATGCTC", "PBM binding z-score": 4.64}, {"sequence": "ATCTCTAGGTAAGAGTCAGTTCAGTGAAGAACGC", "PBM binding z-score": 0.748}, {"sequence": "TAGCCTAGGTCATTGGGGCAGTATAGTACGCATC", "PBM binding z-score": 3.19}, {"sequence": "ATCTCTAGGTAAGACTCAGTTTAGTGAAGAACGC", "PBM binding z-score": 0.468}, {"sequence": "CTACCAAAGTGAACAAGGTCGTTGATTACTATTC", "PBM binding z-score": 3.07}, {"sequence": "ACTATTAGTTGAGACGAGGACAACCGATAGGTTG", "PBM binding z-score": 0.286}, {"sequence": "TCTTGTAGATCAATAGAGGTGAAGAAAGTGCGCT", "PBM binding z-score": 0.991}, {"sequence": "GCGACTGGGGCATCAGCAGGTTACCACAACTTAA", "PBM binding z-score": -0.211}, {"sequence": "ACTAGTTGGTCAGCTGAGGTGACACACAATTCGG", "PBM binding z-score": 0.731}, {"sequence": "CCGACTGGGGCATATGGTTACCATAAGCCAGCCC", "PBM binding z-score": -0.695}, {"sequence": "GCTTACGGGTCAAAGGTTATAGCCTGAATAGAAT", "PBM binding z-score": 5.72}, {"sequence": "CAAACTAGGTCACGAAAGGTCAAAGGCGAATGAC", "PBM binding z-score": 6.79}, {"sequence": "CCTACTGTGCCACGAAAGGTCATTGATTCAGTGA", "PBM binding z-score": 4.38}, {"sequence": "TCGAGTAGGTTACCAATTGGGCATTCAGCTTTCT", "PBM binding z-score": -0.197}, {"sequence": "ACTATTAGTTGACTCAGGGCAACCGATACGACGC", "PBM binding z-score": 0.825}, {"sequence": "AATACAGGGTCATCGTAGGCCACAGTACGCACAG", "PBM binding z-score": 5.63}, {"sequence": "ATTACAGGGTCATCGTAGGCCAGAGTACGCACAG", "PBM binding z-score": 5.39}, {"sequence": "TCTAGTTGGTCACGGAGGTGACACACGACGGGTA", "PBM binding z-score": 1.59}, {"sequence": "CAAACTAGGGCAAGGTCAAAGTCGGTTTGTGCCA", "PBM binding z-score": 4.44}, {"sequence": "TCTCGGAGGACACGAAAGGTCAGAGCACGACATC", "PBM binding z-score": 3.41}, {"sequence": "TGACAAAGTTCAAAGGTAACGTAAGTATCCACAC", "PBM binding z-score": 5.25}, {"sequence": "CCTAGTTGGTCAAGTTCACACACGCTATAGGTAC", "PBM binding z-score": 3.96}, {"sequence": "CCTCGGAGGACAGAAGGTCAGACCTGTCCGCTTT", "PBM binding z-score": 1.05}, {"sequence": "TAGTCTAGGTCATTCAGGGGCCAGTATAGAAAGC", "PBM binding z-score": 3.15}, {"sequence": "CCTACTGGGCCATTCCGAGGTCATTGATCATATG", "PBM binding z-score": 3.86}, {"sequence": "TCTCGGAGGACACGAAGGGTCAGAGCTCGACATC", "PBM binding z-score": 1.91}, {"sequence": "TCGAGCAGGTTAGTCGGGGCATTCAGCCAACATA", "PBM binding z-score": 2.09}, {"sequence": "TCTAGCAGGCCAGTGGGTCACTCAAGAGGTACGG", "PBM binding z-score": 0.297}, {"sequence": "CGTTACGGGTCACGAGGTTATAGCACGACGAGCG", "PBM binding z-score": 5.35}]}]}
